Source: PMC7862700, “An all-to-all approach to the identification of sequence-specific readers for epigenetic DNA modifications on cytosine”

Legend:
Experiment in all cases: DAPPL (digital affinity profiling via proximity ligation, sequencing); 10 mM Tris-HCl pH 7.5, 50 mM NaCl, 1 mM DTT, 4% glycerol, room temperature, 30 min; GST-TFs on glutathione beads, 16-mer random dsDNA library, 0.1% formaldehyde crosslink after washing; high values mean tight binding
FLI1 = target: T1, FLI1 (Homo sapiens, UniProt Q01543 1-452); conditions: protein: recombinant; tags: N-terminal GST; dsDNA, one strand shown
T1 sequence: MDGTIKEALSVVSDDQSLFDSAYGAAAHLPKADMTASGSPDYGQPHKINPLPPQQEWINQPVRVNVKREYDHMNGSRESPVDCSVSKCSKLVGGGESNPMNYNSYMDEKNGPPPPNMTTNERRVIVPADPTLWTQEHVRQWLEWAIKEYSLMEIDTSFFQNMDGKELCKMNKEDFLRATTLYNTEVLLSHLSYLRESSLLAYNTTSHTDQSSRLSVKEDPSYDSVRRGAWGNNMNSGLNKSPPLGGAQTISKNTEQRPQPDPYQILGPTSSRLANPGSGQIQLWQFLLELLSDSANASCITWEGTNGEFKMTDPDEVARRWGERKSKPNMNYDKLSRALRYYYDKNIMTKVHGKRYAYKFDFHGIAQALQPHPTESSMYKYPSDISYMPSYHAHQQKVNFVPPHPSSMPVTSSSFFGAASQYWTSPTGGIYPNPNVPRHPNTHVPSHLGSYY
Summary of the method: (§1)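 Sequencing on an Illumina NextSeq500 followed washing, crosslinking with 0.1% formaldehyde, proximity ligation (BsaI/T4 ligase, 1 h, 37 °C) and PCR amplification of pools that had been incubated for 30 min at room temperature with 200 nmole of a random double-stranded 16-mer DNA library in Tris/NaCl/DTT/glycerol buffer. Each pool held DNA-barcoded human transcription factors, expressed in yeast as GST fusions and captured on glutathione beads, plus a tag-only sample. Binding signal is a hexamer's read frequency for a factor divided by its frequency in the tag-only sample.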

ELK1 = target: T2, ELK1 (Homo sapiens, UniProt P19419 1-428); conditions: protein: recombinant; tags: N-terminal GST; dsDNA, one strand shown
T2 sequence: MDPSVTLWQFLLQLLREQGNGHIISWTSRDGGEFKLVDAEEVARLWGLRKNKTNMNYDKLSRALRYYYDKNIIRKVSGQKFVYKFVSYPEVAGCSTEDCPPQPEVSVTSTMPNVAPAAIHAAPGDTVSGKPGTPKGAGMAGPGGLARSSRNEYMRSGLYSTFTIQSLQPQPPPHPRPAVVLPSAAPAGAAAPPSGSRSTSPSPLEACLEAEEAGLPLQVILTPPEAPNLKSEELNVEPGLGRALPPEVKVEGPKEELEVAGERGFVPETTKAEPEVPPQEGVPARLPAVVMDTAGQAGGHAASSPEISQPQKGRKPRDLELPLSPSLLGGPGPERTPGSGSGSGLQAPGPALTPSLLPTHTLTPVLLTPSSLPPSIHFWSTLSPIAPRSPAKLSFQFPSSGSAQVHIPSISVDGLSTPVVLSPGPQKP
Summary of the method: as §1

GABPA = target: T3, GABPA (Homo sapiens, UniProt Q06546 1-454); conditions: protein: recombinant; tags: N-terminal GST; dsDNA, one strand shown
T3 sequence: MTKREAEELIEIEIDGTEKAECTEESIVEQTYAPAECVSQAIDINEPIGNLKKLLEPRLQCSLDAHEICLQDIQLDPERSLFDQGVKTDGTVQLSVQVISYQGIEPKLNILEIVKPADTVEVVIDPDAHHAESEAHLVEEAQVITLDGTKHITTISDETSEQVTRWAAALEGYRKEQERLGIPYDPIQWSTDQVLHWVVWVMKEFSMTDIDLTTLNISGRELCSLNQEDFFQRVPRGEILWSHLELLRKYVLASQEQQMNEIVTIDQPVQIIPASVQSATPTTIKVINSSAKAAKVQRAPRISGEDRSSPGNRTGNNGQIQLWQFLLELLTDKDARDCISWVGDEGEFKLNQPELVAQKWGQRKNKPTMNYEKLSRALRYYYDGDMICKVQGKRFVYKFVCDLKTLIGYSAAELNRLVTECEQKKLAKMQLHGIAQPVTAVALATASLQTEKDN
Summary of the method: as §1

ERG = target: T4, ERG (Homo sapiens, UniProt P11308 1-479); conditions: protein: recombinant; tags: N-terminal GST; dsDNA, one strand shown
T4 sequence: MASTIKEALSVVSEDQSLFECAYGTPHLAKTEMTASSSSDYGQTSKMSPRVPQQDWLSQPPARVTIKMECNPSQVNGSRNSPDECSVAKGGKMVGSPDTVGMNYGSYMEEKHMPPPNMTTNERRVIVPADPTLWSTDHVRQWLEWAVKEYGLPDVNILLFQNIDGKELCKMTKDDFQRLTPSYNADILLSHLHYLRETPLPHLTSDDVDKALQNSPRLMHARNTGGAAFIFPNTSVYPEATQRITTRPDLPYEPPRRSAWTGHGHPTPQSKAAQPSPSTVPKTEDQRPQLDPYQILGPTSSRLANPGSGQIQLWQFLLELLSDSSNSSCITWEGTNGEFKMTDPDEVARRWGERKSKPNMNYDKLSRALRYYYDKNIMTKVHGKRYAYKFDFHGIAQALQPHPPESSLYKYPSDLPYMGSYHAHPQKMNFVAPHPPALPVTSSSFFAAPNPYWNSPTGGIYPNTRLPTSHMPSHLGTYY
Summary of the method: as §1

ELF1 = ELF1 (Homo sapiens, UniProt P32519 1-619); conditions: protein: recombinant; tags: N-terminal GST; dsDNA, one strand shown
Summary of the method: as §1

EHF = target: T5, EHF (Homo sapiens, UniProt Q9NZC4 1-300); conditions: protein: recombinant; tags: N-terminal GST; dsDNA, one strand shown
T5 sequence: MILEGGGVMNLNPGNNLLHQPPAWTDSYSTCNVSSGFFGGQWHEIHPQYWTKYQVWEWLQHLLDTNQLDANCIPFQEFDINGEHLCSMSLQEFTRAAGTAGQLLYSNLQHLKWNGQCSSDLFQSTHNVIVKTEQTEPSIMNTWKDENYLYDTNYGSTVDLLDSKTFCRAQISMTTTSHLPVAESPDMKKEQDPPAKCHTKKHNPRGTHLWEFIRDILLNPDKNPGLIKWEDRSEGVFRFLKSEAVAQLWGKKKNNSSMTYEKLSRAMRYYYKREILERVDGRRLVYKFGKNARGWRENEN
Summary of the method: as §1

SPI1 = SPI1 (Homo sapiens, UniProt P17947 1-270); conditions: protein: recombinant; tags: N-terminal GST; dsDNA, one strand shown
Summary of the method: as §1

SPIB = SPIB (Homo sapiens, UniProt Q01892 1-262); conditions: protein: recombinant; tags: N-terminal GST; dsDNA, one strand shown
Summary of the method: as §1

ELK3 = target: T6, ELK3 (Homo sapiens, UniProt P41970 1-407); conditions: protein: recombinant; tags: N-terminal GST; dsDNA, one strand shown
T6 sequence: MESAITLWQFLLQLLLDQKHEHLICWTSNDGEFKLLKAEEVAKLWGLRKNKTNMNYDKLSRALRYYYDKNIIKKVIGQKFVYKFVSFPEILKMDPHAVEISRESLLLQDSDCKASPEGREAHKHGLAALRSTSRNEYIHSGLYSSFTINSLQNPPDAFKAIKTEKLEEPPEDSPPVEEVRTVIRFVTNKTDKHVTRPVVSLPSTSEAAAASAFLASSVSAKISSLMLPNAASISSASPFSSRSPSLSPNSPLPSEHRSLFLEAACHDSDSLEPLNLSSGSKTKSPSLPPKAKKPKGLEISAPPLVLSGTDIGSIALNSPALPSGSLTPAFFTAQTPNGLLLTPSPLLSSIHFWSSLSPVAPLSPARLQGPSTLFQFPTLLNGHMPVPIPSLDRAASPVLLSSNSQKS
Summary of the method: as §1

FEV = target: T7, FEV (Homo sapiens, UniProt Q99581 1-238); conditions: protein: recombinant; tags: N-terminal GST; dsDNA, one strand shown
T7 sequence: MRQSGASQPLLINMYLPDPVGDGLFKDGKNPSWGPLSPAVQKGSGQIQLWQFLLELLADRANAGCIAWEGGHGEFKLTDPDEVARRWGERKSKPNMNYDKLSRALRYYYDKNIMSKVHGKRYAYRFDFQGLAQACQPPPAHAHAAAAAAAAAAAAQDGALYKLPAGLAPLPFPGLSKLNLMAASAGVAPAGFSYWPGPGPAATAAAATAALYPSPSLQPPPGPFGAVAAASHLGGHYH
Summary of the method: as §1

ETV5 = ETV5 (Homo sapiens, UniProt P41161 1-510); conditions: protein: recombinant; tags: N-terminal GST; dsDNA, one strand shown
Summary of the method: as §1

HSF1 = HSF1 (Homo sapiens, UniProt Q00613 1-529); conditions: protein: recombinant; tags: N-terminal GST; chain copies: 3; dsDNA, one strand shown
Summary of the method: as §1

SPIC = target: T8, SPIC (Homo sapiens, UniProt Q8N5J4 1-248); conditions: protein: recombinant; tags: N-terminal GST; dsDNA, one strand shown
T8 sequence: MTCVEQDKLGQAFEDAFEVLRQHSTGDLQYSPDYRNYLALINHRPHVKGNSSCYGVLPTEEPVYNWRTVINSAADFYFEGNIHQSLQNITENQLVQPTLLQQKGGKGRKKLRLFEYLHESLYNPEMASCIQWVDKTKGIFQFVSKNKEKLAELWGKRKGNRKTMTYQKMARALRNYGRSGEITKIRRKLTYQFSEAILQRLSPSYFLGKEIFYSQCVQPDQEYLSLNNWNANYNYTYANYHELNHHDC
Summary of the method: as §1

ELF4 = ELF4 (Homo sapiens, UniProt Q99607 1-663); conditions: protein: recombinant; tags: N-terminal GST; dsDNA, one strand shown
Summary of the method: as §1

ELK4 = target: T9, ELK4 (Homo sapiens, UniProt P28324-2 1-405); conditions: protein: recombinant; tags: N-terminal GST; dsDNA, one strand shown
T9 sequence: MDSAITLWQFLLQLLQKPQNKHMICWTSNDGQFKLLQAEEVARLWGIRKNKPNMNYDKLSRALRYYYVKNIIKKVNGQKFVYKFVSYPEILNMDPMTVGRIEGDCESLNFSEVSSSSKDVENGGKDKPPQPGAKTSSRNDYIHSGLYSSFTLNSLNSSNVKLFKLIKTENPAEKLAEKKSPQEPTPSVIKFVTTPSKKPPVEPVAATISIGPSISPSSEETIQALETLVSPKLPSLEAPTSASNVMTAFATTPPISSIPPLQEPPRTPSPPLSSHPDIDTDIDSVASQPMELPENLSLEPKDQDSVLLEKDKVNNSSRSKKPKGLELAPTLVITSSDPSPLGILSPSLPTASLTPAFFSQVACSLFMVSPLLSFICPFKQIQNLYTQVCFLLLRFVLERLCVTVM
Summary of the method: as §1

ETV2 = target: T10, ETV2 (Homo sapiens, UniProt O00321 1-342); conditions: protein: recombinant; tags: N-terminal GST; dsDNA, one strand shown
T10 sequence: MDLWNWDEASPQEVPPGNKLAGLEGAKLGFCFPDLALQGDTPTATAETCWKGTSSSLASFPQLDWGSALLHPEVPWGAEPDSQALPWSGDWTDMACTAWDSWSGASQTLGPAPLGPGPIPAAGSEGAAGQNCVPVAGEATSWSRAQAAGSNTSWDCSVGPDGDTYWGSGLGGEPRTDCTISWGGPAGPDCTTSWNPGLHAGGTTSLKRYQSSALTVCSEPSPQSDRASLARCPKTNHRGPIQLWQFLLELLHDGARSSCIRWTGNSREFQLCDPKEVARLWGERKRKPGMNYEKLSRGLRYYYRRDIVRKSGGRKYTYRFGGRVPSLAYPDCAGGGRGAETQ
Summary of the method: as §1

ELF3 = target: T11, ELF3 (Homo sapiens, UniProt P78545 1-371); conditions: protein: recombinant; tags: N-terminal GST; dsDNA, one strand shown
T11 sequence: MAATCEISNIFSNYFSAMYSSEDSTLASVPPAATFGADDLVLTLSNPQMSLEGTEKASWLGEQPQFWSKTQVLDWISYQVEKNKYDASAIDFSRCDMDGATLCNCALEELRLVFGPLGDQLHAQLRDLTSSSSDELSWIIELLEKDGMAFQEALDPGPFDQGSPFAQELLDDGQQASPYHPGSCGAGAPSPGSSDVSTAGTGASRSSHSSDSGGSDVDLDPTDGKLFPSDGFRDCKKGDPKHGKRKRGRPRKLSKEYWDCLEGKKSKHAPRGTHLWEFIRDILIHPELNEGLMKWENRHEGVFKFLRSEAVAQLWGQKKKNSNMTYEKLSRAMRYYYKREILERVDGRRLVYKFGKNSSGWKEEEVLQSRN
Summary of the method: as §1

CRX = CRX (Homo sapiens, UniProt O43186 1-299); conditions: protein: recombinant; tags: N-terminal GST; dsDNA, one strand shown
Summary of the method: as §1

ETV1 = ETV1 (Homo sapiens, UniProt P50549 1-477); conditions: protein: recombinant; tags: N-terminal GST; dsDNA, one strand shown
Summary of the method: as §1

Sequence of ETV1 (P50549 whole entry): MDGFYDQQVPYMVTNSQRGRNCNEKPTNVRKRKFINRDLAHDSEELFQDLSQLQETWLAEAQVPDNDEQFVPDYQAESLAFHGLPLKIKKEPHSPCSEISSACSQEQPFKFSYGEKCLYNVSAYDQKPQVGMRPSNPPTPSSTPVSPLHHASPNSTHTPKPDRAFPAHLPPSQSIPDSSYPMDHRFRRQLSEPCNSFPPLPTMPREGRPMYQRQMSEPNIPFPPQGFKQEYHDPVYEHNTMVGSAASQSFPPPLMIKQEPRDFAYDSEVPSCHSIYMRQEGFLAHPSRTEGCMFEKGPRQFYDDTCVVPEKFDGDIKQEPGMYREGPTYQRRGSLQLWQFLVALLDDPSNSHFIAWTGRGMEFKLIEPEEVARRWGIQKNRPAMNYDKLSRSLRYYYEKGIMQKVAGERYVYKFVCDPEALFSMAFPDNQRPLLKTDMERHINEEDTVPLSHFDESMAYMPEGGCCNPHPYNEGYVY
Sequence of ELF1 (P32519 whole entry): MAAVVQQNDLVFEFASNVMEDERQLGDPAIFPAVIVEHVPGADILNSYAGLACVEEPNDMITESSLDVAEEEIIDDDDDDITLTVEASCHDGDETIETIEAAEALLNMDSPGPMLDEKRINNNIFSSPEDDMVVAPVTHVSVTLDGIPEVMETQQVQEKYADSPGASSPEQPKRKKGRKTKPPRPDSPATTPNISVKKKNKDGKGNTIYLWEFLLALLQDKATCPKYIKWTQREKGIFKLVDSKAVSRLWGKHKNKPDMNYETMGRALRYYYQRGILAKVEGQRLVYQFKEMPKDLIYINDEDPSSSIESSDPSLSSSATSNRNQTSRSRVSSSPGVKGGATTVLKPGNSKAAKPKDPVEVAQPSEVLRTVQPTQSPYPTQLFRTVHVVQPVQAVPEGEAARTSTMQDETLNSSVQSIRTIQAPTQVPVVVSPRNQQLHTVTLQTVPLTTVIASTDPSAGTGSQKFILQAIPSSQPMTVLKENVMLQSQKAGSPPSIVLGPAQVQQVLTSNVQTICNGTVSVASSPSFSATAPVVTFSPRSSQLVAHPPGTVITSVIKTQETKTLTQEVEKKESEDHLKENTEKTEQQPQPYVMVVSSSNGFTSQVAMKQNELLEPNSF
Sequence of SPIB (Q01892 whole entry): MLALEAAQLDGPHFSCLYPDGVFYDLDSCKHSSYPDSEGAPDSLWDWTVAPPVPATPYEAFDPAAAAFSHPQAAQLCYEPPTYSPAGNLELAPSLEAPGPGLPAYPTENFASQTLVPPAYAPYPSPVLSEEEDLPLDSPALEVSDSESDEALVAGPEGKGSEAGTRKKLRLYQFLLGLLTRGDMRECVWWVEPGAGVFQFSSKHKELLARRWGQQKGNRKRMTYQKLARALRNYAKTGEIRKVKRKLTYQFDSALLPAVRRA
Sequence of ELF4 (Q99607 whole entry): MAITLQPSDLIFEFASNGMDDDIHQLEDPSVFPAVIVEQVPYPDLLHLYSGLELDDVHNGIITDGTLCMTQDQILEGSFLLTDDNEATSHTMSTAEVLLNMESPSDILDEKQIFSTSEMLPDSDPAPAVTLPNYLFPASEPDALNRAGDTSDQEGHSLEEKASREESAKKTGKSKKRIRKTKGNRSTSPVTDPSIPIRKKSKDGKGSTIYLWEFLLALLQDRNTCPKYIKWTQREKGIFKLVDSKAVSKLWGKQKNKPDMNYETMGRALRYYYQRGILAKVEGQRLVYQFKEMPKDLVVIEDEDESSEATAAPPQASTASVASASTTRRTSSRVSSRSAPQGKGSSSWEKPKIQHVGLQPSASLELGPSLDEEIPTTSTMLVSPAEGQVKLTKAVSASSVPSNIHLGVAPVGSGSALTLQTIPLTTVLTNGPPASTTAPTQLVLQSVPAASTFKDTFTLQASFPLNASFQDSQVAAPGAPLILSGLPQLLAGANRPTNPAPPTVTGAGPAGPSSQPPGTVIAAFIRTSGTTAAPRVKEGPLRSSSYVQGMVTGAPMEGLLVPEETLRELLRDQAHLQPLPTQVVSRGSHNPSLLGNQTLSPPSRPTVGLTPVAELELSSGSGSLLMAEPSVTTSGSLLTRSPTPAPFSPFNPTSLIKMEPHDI
Sequence of HSF1 (Q00613 whole entry): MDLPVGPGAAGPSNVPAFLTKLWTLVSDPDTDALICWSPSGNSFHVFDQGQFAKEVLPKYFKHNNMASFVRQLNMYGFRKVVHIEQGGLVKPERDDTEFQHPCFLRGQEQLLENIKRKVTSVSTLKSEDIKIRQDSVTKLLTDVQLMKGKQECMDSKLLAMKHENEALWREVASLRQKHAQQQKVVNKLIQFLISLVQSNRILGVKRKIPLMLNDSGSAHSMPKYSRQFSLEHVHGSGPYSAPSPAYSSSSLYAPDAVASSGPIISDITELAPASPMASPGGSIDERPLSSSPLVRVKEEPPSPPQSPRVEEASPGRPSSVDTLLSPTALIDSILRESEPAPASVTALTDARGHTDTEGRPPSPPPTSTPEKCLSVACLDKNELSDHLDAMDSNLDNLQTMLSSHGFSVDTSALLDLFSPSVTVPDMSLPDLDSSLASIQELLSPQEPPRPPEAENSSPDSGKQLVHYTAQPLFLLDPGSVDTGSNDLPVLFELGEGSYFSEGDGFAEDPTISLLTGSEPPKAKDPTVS
Sequence of ETV5 (P41161 whole entry): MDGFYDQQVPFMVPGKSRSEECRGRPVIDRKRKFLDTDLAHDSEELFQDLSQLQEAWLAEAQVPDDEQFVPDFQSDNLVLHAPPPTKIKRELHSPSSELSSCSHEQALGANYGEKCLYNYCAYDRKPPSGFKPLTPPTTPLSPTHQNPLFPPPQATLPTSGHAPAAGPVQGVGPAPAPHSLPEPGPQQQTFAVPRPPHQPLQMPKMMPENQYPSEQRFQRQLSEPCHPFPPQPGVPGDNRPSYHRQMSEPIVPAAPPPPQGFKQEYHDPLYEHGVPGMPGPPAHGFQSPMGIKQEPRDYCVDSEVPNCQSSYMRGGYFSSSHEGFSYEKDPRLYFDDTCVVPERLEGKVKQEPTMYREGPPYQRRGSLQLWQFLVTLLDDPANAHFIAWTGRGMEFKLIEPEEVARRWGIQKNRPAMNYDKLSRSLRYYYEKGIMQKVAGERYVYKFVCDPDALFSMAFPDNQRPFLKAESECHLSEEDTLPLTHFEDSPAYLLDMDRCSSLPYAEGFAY
Sequence of CRX (O43186 whole entry): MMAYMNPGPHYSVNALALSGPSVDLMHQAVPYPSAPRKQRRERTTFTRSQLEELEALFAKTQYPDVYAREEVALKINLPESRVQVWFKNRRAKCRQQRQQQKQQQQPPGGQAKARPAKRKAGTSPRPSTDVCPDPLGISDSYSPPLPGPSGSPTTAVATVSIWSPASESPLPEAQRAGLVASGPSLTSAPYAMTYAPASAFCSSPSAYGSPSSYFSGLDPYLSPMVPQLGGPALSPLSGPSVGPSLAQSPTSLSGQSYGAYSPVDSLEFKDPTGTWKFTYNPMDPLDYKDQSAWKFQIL

Which results are given for ACAATT?
binding signal (FLI1): 1.33 fold enrichment (6-mer frequency, TF over GST control); binding signal (ELK1): 1.27 fold enrichment (6-mer frequency, TF over GST control); binding signal (GABPA): 1.15 fold enrichment (6-mer frequency, TF over GST control); binding signal (ERG): 1.32 fold enrichment (6-mer frequency, TF over GST control); binding signal (ELF1): 1.32 fold enrichment (6-mer frequency, TF over GST control); binding signal (EHF): 1.23 fold enrichment (6-mer frequency, TF over GST control); binding signal (SPI1): 1.23 fold enrichment (6-mer frequency, TF over GST control); binding signal (SPIB): 1.2 fold enrichment (6-mer frequency, TF over GST control); binding signal (ELK3): 1.25 fold enrichment (6-mer frequency, TF over GST control); binding signal (FEV): 1.27 fold enrichment (6-mer frequency, TF over GST control); binding signal (ETV5): 1.33 fold enrichment (6-mer frequency, TF over GST control); binding signal (HSF1): 1.18 fold enrichment (6-mer frequency, TF over GST control); binding signal (SPIC): 1.17 fold enrichment (6-mer frequency, TF over GST control); binding signal (ELF4): 1.25 fold enrichment (6-mer frequency, TF over GST control); binding signal (ELK4): 1.26 fold enrichment (6-mer frequency, TF over GST control); binding signal (ETV2): 1.29 fold enrichment (6-mer frequency, TF over GST control); binding signal (ELF3): 1.35 fold enrichment (6-mer frequency, TF over GST control); binding signal (CRX): 1.13 fold enrichment (6-mer frequency, TF over GST control); binding signal (ETV1): 1.24 fold enrichment (6-mer frequency, TF over GST control)
